High-throughput results deposited in PubChem BioAssay by National Center for Advancing Translational Sciences (NCATS).
Pf Dd2 inh = inhibitors of Plasmodium falciparum Dd2 growth | 4.3% of 120,000 active | P. falciparum Dd2 growth, SYBR Green, 72 h | Potency, µM (doses to about 28.9 µM), inactives show at the top dose activity, negative = inhibition, most hits filed as inhibitors; active means well fitted inhibition curve with a large enough effect;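 further: plate controls were DMSO vehicle for no effect and reference drug for full effect; nearly all actives have a fitted effect of over 65% in size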
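Infected erythrocytes (Dd2, 0.3% parasitemia, 2.5% hematocrit final) are added to compound in RPMI-1640/Albumax II medium, grown 72 h at 37C in low oxygen, then lysed with saponin/Triton-X containing SYBR Green and read by fluorescence.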
Starred values were filed as active, the others as inactive; [ ] = dose if it differs, or a comment. The entries come from a sample that favours hits as a whole. Potency means the concentration at half of the fitted maximal effect.

Screening O=C(Nc1c(C(=O)N2CCN(c3ccccc3)CC2)oc2ccccc12)c1ccc(Br)o1 returned Pf Dd2 inh 10µM*.
`O=C(Nc1ccccc1F)N1CCCC(c2nc(C3CCOCC3)no2)C1` (configuration not stated) gave Pf Dd2 inh 42%.
Screening COC(=O)c1ccc2nc(CO[C@H]3CN(Cc4ccc5ccccc5n4)C[C@H]3F)[nH]c2c1 returned Pf Dd2 inh 8.9µM*.
CN(Cc1ccccc1)Cc1cn(C[C@H]2CC3CCN2C[C@@H]3C(=O)NCc2ccccc2)nn1 (some centres not stated) was read as Pf Dd2 inh inactive.
COc1ccc(C(=O)N2CCCOCCNC(=O)CC2)cc1 was read as Pf Dd2 inh 42%.
Screening Cc1noc(C)c1-c1nccc2c(=O)cc(N(C)C3CCOCC3)oc12 returned Pf Dd2 inh -12%[44.1 µM].
CCn1ccc(C(=O)NCC2Cn3cccc3CN2Cc2ccccc2)n1 (configuration not stated) was read as Pf Dd2 inh 14µM*.
`COc1ccc(-c2nc3c(c(=O)[nH]2)CCN(S(=O)(=O)C2CC2)C3)cc1` gave Pf Dd2 inh -15%.
`O=C(NCc1ccccc1)NC[C@H]1Cn2c(-c3ccc(Cl)cc3)cnc2CO1` gave Pf Dd2 inh 2.8µM*.
For Cn1ncc(N2CCCC(CC(=O)NCc3cccs3)C2)cc1=O (configuration not stated) the results were Pf Dd2 inh 46%.
Screening CC(C)Cc1nc2nccc(-c3ccccc3)n2n1 returned Pf Dd2 inh -15%.
`CCOC(=O)c1cc(S(=O)(=O)N2CCN(c3cccc(OC)c3)CC2)[nH]n1` gave Pf Dd2 inh -17%.
For Cc1cccc(CC(=O)Nc2c(C(=O)Nc3cccc(F)c3)oc3ccccc23)c1 the results were Pf Dd2 inh inactive.
O=C(c1ccccn1)N1CCC(Cc2nc(C3CCOCC3)no2)CC1 was read as Pf Dd2 inh 10%.
COc1ccc(-c2onc(C)c2C(=O)NCCSCc2ccco2)cc1 was read as Pf Dd2 inh 2%.
`CCCCc1ccc(C(=O)Nc2ccc3nc(N4CCN(CC)CC4)cc(C)c3c2)cc1` gave Pf Dd2 inh 4.5µM*.
For CCc1cccc(NC(=O)c2cc3c(=O)oc4ccc(C)cc4c3s2)c1 the results were Pf Dd2 inh 68%.
`CCC1(N2CCN(C(=O)c3cccc(OC(F)(F)F)c3)CC2)CCN(S(C)(=O)=O)C1` (configuration not stated) gave Pf Dd2 inh -18%.
`O=C(O)CCC(=O)N1Cc2ccccc2CC2(CCCN(CC3CCCCC3)C2)C1` (configuration not stated) gave Pf Dd2 inh 22%.
O=C1Nc2ccccc2CNC12CCN(Cc1c[nH]c3ccccc13)CC2 was read as Pf Dd2 inh -25%.
`Cc1ccc(C(=O)N2CCN(C3CCN(CCc4ccccc4)C3=O)CC2)cc1F` (configuration not stated) gave Pf Dd2 inh 10µM*.
Screening COc1cc(=O)n2c(c1C(=O)Nc1ccc(F)cc1Cl)CCCC2 returned Pf Dd2 inh 32%.
For Cc1cccc(CN2CCCCCCN(C)C(=O)[C@@H]3CCC[C@@H]32)c1 the results were Pf Dd2 inh 2.5µM*.
Cn1c(CN2C[C@H](O)C[C@H]2c2nc(-c3ccc4c(c3)OCO4)no2)nc2ccccc21 was read as Pf Dd2 inh inactive.
Screening CC(=O)NCC(=O)N1Cc2ccccc2CC2(CCCN2Cc2ccccc2)C1 (configuration not stated) returned Pf Dd2 inh -17%.
O=C(c1ccc2c(c1)OCO2)N1CCC2(CC1)COc1ccccc1CN2 was read as Pf Dd2 inh 1.3µM*.
Cc1ccccc1CC(=O)N1CCC2(CC1)N(C)C(=O)CS2(=O)=O was read as Pf Dd2 inh -5%.
`O=C(O)COCC(=O)N[C@H]1CCN2C(=O)c3cc(-c4ccccc4)ccc3NC(=O)[C@H]12` gave Pf Dd2 inh -19%[44.1 µM].
Screening CNC(=O)[C@@H](c1ccccc1F)N1CCC[C@H]1C(=O)N(C)CCN(C)C returned Pf Dd2 inh 1%[44.1 µM].
For CCc1cccc(C)c1Nc1c(-c2cccc(O)c2)nc2cnccn12 the results were Pf Dd2 inh 8.9µM*.
For O=C(Nc1ccc(C(F)(F)F)cc1)N[C@H]1[C@H](O)[C@H](O)C[C@@H]1c1ccccc1 the results were Pf Dd2 inh -12%[44.1 µM].
For C=C[C@H]1CN2CC[C@H]1C[C@@H]2CNC(=O)c1ccc(-c2ccccc2)cc1 the results were Pf Dd2 inh -25%[44.1 µM].
`COc1ccc(CNC(=O)N2CCC3(CC2)CC(Cc2nc(C4CC4)no2)CCO3)cc1` (configuration not stated) gave Pf Dd2 inh -10%.
Screening CN1[C@@H](CCC(=O)NCc2cccs2)CNC(=O)[C@@H]2[C@H]1CCN2Cc1csnn1 returned Pf Dd2 inh 35%[44.1 µM].
`CCOC(=O)c1cnn(-c2ccc(OC)cc2)c1C1CCN(C(=O)OC(C)(C)C)CC1` gave Pf Dd2 inh 7.9µM*.
For O=C(NCC1CC1)c1ccc2c(c1)C1(CCN(CC3CC3)C1)CN2Cc1ccccc1 (configuration not stated) the results were Pf Dd2 inh -2%[44.1 µM].
For CCOc1ccc2c(n1)CCN(C(=O)c1ccc(OC)cc1)C2 the results were Pf Dd2 inh -8%.
Screening Cc1noc(C)c1S(=O)(=O)N1CCC2(C1)OC(=O)Nc1cnccc12 (configuration not stated) returned Pf Dd2 inh -7%.
`CCc1nc2cc(N3CCCC(C(=O)O)C3)cnc2nc1CC` (configuration not stated) gave Pf Dd2 inh inactive.
Cc1cn2nnc(C(=O)N3CCC(C(=O)NCc4ccccc4Cl)CC3)c2c(=O)[nH]1 was read as Pf Dd2 inh -8%.
`CCCn1cc(S(=O)(=O)c2ccc(C)c(C)c2)c(=O)c2cc(F)c(N3CCC(C)CC3)cc21` gave Pf Dd2 inh -10%.
Screening Cc1noc(C)c1C(=O)N1Cc2ccccc2CC2(CCN(C)C2)C1 (configuration not stated) returned Pf Dd2 inh 10µM*.
O=C(NCc1nncn1C1CCCCC1)C1NCCc2[nH]cnc21 (configuration not stated) was read as Pf Dd2 inh 5%.
Cc1nc(N2CCC(NC(=O)C(C)c3ccccc3)CC2)cc(C(F)(F)F)n1 (configuration not stated) was read as Pf Dd2 inh -9%.
Screening CC(C)N[C@H]1C[C@@H](Cc2cc(CO)on2)C1(C)C returned Pf Dd2 inh -16%[44.1 µM].
`NC(=O)C1CCN(CC[C@H]2CN(C(=O)Cc3ccccc3)CC[C@H]2CC(=O)O)CC1` gave Pf Dd2 inh -3%[44.1 µM].
`CNC(=O)N1CCC(C2CCN(C3CCSCC3)C2)CC1` (configuration not stated) gave Pf Dd2 inh inactive.
